According to PubChem BioAssay (EPA / NIEHS):
Where “and” joins values, the source holds several entries; their conditions need not be identical. Equal values may be shown once. Inconclusive results are not listed. Where a structure was tested more than once in an assay, its records may differ in their call. Calls of active or inactive are those of the source. How the source made its calls: active means hit-call score of the fitted dose curve at least 0.9, where 1 is the maximum; inconclusive means response in the unintended direction; inactive means score below 0.9.

target: Estrogen receptor (Homo sapiens) (UniProt P03372); assay: OT_ER_ERaERa_0480: Odyssey Thera (OT) 8-hour HEK293T Protein-Complementation Assay for Estrogen Receptor-alpha/-alpha Homodimer (AID 2283351);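 further: rise in fluorescence from reassembled reporter fragments on ERα LBD homodimer in nucleus or whole cell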
Sequence (P03372 whole entry, looked up, the tested form may be a part): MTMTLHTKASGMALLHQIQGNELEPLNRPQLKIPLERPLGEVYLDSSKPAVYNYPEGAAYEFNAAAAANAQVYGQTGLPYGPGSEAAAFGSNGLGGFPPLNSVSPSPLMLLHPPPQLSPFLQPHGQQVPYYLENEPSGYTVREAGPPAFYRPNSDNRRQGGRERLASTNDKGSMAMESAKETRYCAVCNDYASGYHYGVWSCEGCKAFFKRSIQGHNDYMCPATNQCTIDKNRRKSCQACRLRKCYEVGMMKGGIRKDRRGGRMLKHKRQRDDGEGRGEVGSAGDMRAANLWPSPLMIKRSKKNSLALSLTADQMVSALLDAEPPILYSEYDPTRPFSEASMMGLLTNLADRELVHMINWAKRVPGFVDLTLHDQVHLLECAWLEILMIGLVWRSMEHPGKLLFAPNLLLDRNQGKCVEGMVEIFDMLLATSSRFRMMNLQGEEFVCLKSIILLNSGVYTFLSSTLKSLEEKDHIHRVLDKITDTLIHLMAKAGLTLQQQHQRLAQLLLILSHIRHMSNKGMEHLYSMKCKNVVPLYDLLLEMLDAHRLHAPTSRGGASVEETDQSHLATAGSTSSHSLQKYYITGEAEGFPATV
Method: OT_ER_ERaERa_0480 is a cell-based assay that uses HEK293T, a human kidney cell line, with measurements taken at 8 hours after chemical dosing in a 384-well plate.OT_ER_ERaERa_0480 is one of one assay component(s) measured or calculated from the OT_ER_ERaERa_0480 assay. It is designed to make measurements of protein fragment complementation, a form of binding reporter, as detected with fluorescence intensity signals by Protein-fragment Complementation technology.Data from the assay component OT_ER_ERaERa_0480 was analyzed into 1 assay endpoint. This assay endpoint, OT_ER_ERaERa_0480, was analyzed in the positive analysis fitting direction relative to DMSO as the negative control and baseline of activity. Using a type of binding reporter, measures of receptor for gain-of-signal activity can be used to understand the binding at the pathway-level as they relate to the gene ESR1. Furthermore, this assay endpoint can be referred to as a primary readout, because the performed assay has only produced 1 assay endpoint. To generalize the intended target to other relatable targets, this assay endpoint is annotated to the nuclear receptor intended target family, where the subfamily is steroidal.
Protein-fragment complementation assay, or PCA, is a method for the identification and quantification of protein-protein interactions. In the PCA, the proteins of interest ("bait" and "prey") are each covalently linked to fragments of a third protein (e.g. DHFR, which acts as a "reporter"). Interaction between the bait and the prey proteins brings the fragments of the reporter protein in close proximity to allow them to form a functional reporter protein whose activity can be measured. The OT ER alpha / ER alpha assay is a homodimer PCA of the ligand binding domain (amino acids 310-547) of human ER alpha stably expressed in HEK293T cells. […] Fluorescent signal in the basal state of the assay is very low and is primarily punctuate and cytoplasmic. Modulation of this assay is quantified as an increase in mean fluorescence intensity in the nucleus (for agonists) or in the nucleus and cytoplasm (antagonists) relative to vehicle controls, and can be quantified on a high content imaging device or a laser scanning cytometer. The latter instrument is favored for this assay because of the rapid mode of data acquisition, the ability to acquire data from the entire cell population in a well (as opposed to a fraction of the well on the high content devices) and the larger dynamic range typically achieved with this instrument. To assess sensitivity of the ER alpha/ER alpha LBD assay to ligand, cells were treated with the ER agonist 17 beta-estradiol (E2) in 10-point concentration- response format for 8 hours and monitored response on a laser scanning plate cytometer (Acumen eX3; TTP Lab Tech).

Structure (SMILES)	outcome	AC50
Cc1c2ccccc2c(C)c2c1ccc1ccccc12	inactive	
O=C(O)c1ccccc1C(=O)OCc1ccccc1	inactive	
O=C(Nc1ccc(Cl)cc1)Nc1ccc(Cl)c(Cl)c1	inactive	
Clc1ccccc1C(c1ccccc1)(c1ccccc1)n1ccnc1	inactive	
CC(=O)N1CCN(c2ccc(OC[C@H]3CO[C@](Cn4ccnc4)(c4ccc(Cl)cc4Cl)O3)cc2)CC1	inactive	
CC(C)(O)c1ccc(CNC(=O)c2cccnc2Oc2ccc3nonc3c2)cc1	inactive	
CC1=CC(=O)/C(=C(/C)O)C(=O)O1	inactive	
CN(C[C@@H](CC[N+]12CCC(C3CCCCC3)(CC1)CC2)c1ccc(Cl)c(Cl)c1)C(=O)c1cc(C(F)(F)F)cc(C(F)(F)F)c1	inactive	
CCCCCCCCCCCO	inactive	
O=C(O)Cn1c(=O)n(Cc2ccc(Br)cc2F)c(=O)c2ccc(Cl)cc21	inactive	
COCC(C)OCC(C)OCC(C)O (stereo not given)	inactive	
O=c1[nH]sc2ccccc12	inactive	
CCCC(=O)OCCC(C)C	inactive	
CC(C)(C)c1csc(-c2cc3cc(OCc4ccccc4CC(=O)O)ccc3o2)n1	inactive	
Cc1occc1C(=O)Nc1ccc(C(=O)N2CCC(F)(F)/C(=C\C(=O)N3CCC(N4CCCCC4)CC3)c3ccccc32)cc1		27.7 µM (active)
CCCCCCCCN(C)CCCCCCCC	inactive	
COc1cc(C(=O)NC2CCN(C)CC2)ccc1Nc1ncc2c(n1)N(C1CCCC1)CC(F)(F)C(=O)N2C	inactive	
OC12N=C(c3ccccc3)SC1Cc1cc(Cl)ccc12 (stereo not given)	inactive	
CCCCCc1ccc(N)cc1	inactive	67 µM (active) and 67.6 µM (active)
CN(C)c1ccc(C(=C2C=CC(=[N+](C)C)C=C2)c2ccc(N(C)C)cc2)cc1	inactive	

Structure (SMILES)	outcome	AC50
NCc1cccc(C2CCN(C(=O)c3ccc(C#Cc4ccccc4F)o3)CC2)c1	inactive	
O=C1c2ccccc2C(=O)N1CCc1noc(-c2ccc(CN3CCCCCC3)s2)n1	inactive	
CCCCCCCCOc1ccc(C(=O)c2ccccc2)c(O)c1	inactive	
CCO[Si](CCCNC(N)=O)(OCC)OCC	inactive	
Cc1cc2c(cc1C(F)(F)F)N(C(=O)Nc1ccc(Oc3cccnc3C)nc1)CC2	inactive	
c1ccc(C[n+]2cccc3ccccc32)cc1	inactive	
Cc1cccc2ccccc12	inactive	
O=C=NCCCCCCN=C=O	inactive	
Cc1oc2c(NC(=O)c3c(Cl)cccc3Cl)cccc2c1C(C)(C)O	inactive	
CCN(Cc1cccnc1)C(=O)c1cccc(Cl)c1[C@]1(C)C(=O)N(Cc2ccc(OC)cc2OC)c2ccc(Cl)cc21	inactive	
COc1cccc([C@H](O)C2CCN(CCc3ccc(F)cc3)CC2)c1OC	inactive	
O=c1ccc2ccccc2o1	inactive	
CN1C(=O)N(c2ccccc2Br)Cc2cnc(Nc3ccc4c(c3)OCC(CO)O4)nc21 (stereo not given)	inactive	
NC(=O)c1nc(-c2cccc(-c3cc(F)ccc3OCC(F)(F)C(F)(F)F)c2)n[nH]1	inactive	
COc1ccc2cc(S(=O)(=O)N[C@H](CC(=O)N[C@H](Cc3ccc(CN4[C@H](C)CCC[C@@H]4C)cc3)C(=O)N(C)C(C)C)c3ccc4c(c3)OCO4)ccc2c1	inactive	
Clc1cc(Cl)c2c(c1)N=C1CCCCCN1C2	inactive	
Cc1ccc(C(C)C)cc1	inactive	
CCCCCCCCOC(=O)c1cc(O)c(O)c(O)c1		12.1 µM (active)
c1ccc2ccccc2c1	inactive	
